# Compound activity (PubChem)
# Mtb betalactam – beta-lactam sensitization of Mtb H37Rv, H37Rv; AID 434955, 2010; M. tuberculosis H37Rv growth with meropenem, percent inhibition; actives 0.27% (n = 330,000); inhibition, % at 25 µM; call rule not given here;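 note: growth measured after seven days incubation then overnight dye step; 0% = bacteria only wells and 100% = bacteria with antibiotic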
# FBA Mtb inh – Mtb FBA enzyme inhibitors, primary screen, biochemical, fluorescence, strain H37Rv; Fructose-bisphosphate aldolase (Mycobacterium tuberculosis (strain ATCC 25618 / H37Rv)), …; purified M. tuberculosis FBA, fluorescence read-out; inhibition, % at 1 µM; actives 2.3% (n = 360,000); in the data active = inhibition above about 27%;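 note: 0% = vehicle and 100% = reference inhibitor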
# Target sequence (P9WQA3 whole entry, looked up): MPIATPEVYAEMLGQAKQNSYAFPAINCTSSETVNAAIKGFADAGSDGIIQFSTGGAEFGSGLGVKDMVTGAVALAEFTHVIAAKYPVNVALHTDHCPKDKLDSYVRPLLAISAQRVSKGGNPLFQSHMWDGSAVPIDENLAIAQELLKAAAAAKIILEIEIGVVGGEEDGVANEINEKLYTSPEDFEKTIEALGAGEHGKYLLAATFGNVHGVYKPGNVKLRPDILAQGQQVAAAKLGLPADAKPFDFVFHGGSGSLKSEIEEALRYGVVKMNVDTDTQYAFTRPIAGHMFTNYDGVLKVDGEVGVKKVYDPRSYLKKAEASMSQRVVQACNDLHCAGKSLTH
# GDH-TPI inh – GDH-TPI coupling enzyme inhibitors, primary screen, artefact control for M. tuberculosis FBA inhibitor project, biochemical, absorbance, full deck; GDH-TPI coupled enzyme counterscreen, NADH absorbance; inhibition, % at 4.8 µM; actives 1.2% (n = 360,000); AID 588335, 2011; in the data active = inhibition above about 30%;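 note: 0% = DMSO wells and 100% = wells lacking the enzyme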
# DUSP3 inh – VHR1 phosphatase inhibitors, primary screen, biochemical, absorbance, uHTS. Dual specificity protein phosphatase 3 (Homo sapiens), P51452. recombinant VHR phosphatase, pNPP absorbance. inhibition, % at 13.3 µM. actives 0.52% (n = 290,000); in the data active = inhibition above about 50%
# Target sequence (P51452 whole entry, looked up): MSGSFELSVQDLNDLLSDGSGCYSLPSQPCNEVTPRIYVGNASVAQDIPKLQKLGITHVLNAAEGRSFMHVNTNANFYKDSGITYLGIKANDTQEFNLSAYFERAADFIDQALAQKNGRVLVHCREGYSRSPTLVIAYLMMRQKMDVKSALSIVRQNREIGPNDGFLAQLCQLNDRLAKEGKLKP
# Mtb hypoxia rep – PubChem AID 1159583; actives 0.1% (n = 300,000); fluorescence inhibition, % (no concentration beside the values); M. tuberculosis hypoxia-regulated fluorescent reporter, fluorescence; in the data active = fluorescence inhibition mostly above about 23%, no sharp cut-off; inactive = mostly below about 17%
# Numbers without * were called inactive; ? = inconclusive; / = no result given; + = active, no number. Shown are actives, neighbours in structure and some others; about 3.6% of the full set was active somewhere.
SMILES,Mtb betalactam,FBA Mtb inh,GDH-TPI inh,DUSP3 inh,Mtb hypoxia rep
NC(=O)NN=Cc1ccc2cccc(OCc3ccccc3)c2n1,/,/,/,/,6
CCOC(=O)C1C2COc3cc(OC)ccc3C2N2C(=O)CN(Cc3ccccc3)C(=O)[C@@]12C (stereo partly specified),/,/,/,/,2
O=C(COc1cccnc1[N+](=O)[O-])N1CCN(S(=O)(=O)c2ccccc2)CC1,-9,-1,-10,-17,/
Cc1ccc(-c2nnc(-c3cccnc3)o2)cc1,-1,10,4,/,11
COc1ccc2cc3cc(C(=O)Nc4ccccc4N4CCN(C)CC4)oc3nc2c1,98,1,22,15,/
CC(COc1ccccc1)N1CCC(CO)(Cc2ccccc2)CC1 (stereo unspecified),2,2,-4,58*,6
CCNc1oc(-c2cccc3ccccc23)nc1C#N,8,+,30,-3,2
CCCCn1c(=NC(=O)c2cccnc2)c(C#N)cc2c(=O)n3cccc(C)c3nc21,2,194*,6,8,-7
CCOc1ccc(/C=C2\SC(N3CCCCC3)=NC2=O)cc1,5,2,48*,-3,7
CC(=O)NCCC1CCN(c2nc3nonc3nc2N(C)Cc2ccccc2)CC1,-1,0,37*,22,10
N[C@@H](Cc1c[nH]c2ccccc12)C(=O)O,/,/,/,6,/
O=C(NN=C/C=C/c1ccc2c(c1)OCO2)c1cccnc1,/,/,/,/,-8
C#CCOCCOCCOCCNc1nc(N2CCN(C(=O)C(Cc3ccc(O)cc3)n3cc(C(N)CC(C)C)nn3)CC2)nc(N2CCN(C(=O)C(C(C)CC)n3cc(C(N)CC(C)C)nn3)CC2)n1 (stereo unspecified),/,/,/,/,7
COC(=O)C1=C(c2ccc3ccccc3c2)CC2CCC1N2C(=O)NC(C)C (stereo unspecified),/,/,/,/,8
O=C(Nc1cccc(Cl)c1)C1=CC=CN2CCS(=O)(=O)N=C12,-7,0,30,/,6
Cc1ccc(Cl)cc1NC(=O)CCNC(=O)N1CC(=O)Nc2ccccc21,4,-5,0,-15,10
CNC(=S)N/N=C/c1ccc(-c2cccc(C(=O)O)c2)o1,-10,7,85*,3,/
Cn1cc(Br)c(C(=O)N/N=C/c2cc3ccccc3nc2Cl)n1,3,4,31*,46,/
Cc1csc(N/N=C/c2ccc(O)c([N+](=O)[O-])c2)n1,-1,-5,39*,-2,/
CC1CCCCN1C(=O)c1ccc(CS(=O)(=O)Cc2ccccc2)cc1 (stereo unspecified),-6,-4,-4,45,11
CCOc1cc(/C=C/C(=O)c2ccc(O)cc2)ccc1OCC(=O)N(C)C,-10,-3,47*,13,3
COc1ccc(-c2cc(=O)c3ccccc3[nH]2)cc1,-5,12,11,4,7
O=C1OCCN1C(=O)C1C(c2ccc(Cl)cc2)C(c2cccc(Cl)c2)=NN1c1ccccc1 (stereo unspecified),/,/,/,/,6
CCn1c(C)csc1=NC(=O)c1ccccc1O,-3,0,37*,17,/
COc1cccc(CNC(=O)CCC(=O)N2CCSc3ccccc32)c1OC,-7,2,-11,45,-1
SMILES,Mtb betalactam,FBA Mtb inh,GDH-TPI inh,DUSP3 inh,Mtb hypoxia rep
Cn1c(N/N=C/c2c[nH]c3ccccc23)nc2ccccc21,66,2,58*,20,/
CCOC(=O)C(=O)NN=Cc1cccc(Br)c1,/,/,/,/,4
O=C(C1CCN(S(=O)(=O)c2cccc3cccnc23)CC1)N1CCc2ccccc21,-9,0,-1,55*,/
COc1ccc(-c2nc3n(c(=O)c2C#N)CCS3)cc1OC,-4,8,16,11,13
CCCCNC(=S)N/N=C/c1ccc(C)s1,98,6,63*,-4,/
COC(=O)c1nn(-c2ccc3c(c2)OCO3)cc1O,67,26,0,11,-4
Cc1cccc(NC(=O)CCC(=O)NN=Cc2cccnc2)c1,/,/,/,/,2
CCCN1CCN(CCCNC(=O)c2cc3c(s2)-c2ccccc2OC3)CC1,2,+,30,32,/
CCn1c(O)c(N=NC(=O)CNC(=O)c2cccnc2)c2ccccc21,/,4,37*,/,/
CC(=O)n1cc(C2C=C(C(=O)N3CCOCC3)OC(OCc3ccc(CO)cc3)C2)c2ccccc21 (stereo unspecified),/,/,/,/,2
O=C(N/N=C/c1cccs1)/C(=C/c1ccccc1)NC(=O)c1ccccc1,-1,0,42*,-8,/
O=C(N/N=C/c1cccnc1)c1cc2ccccc2o1,4,5,31*,-10,/
CC1(C)C2CCC(C2)C1(C)NC(=O)CNCc1cccs1 (stereo unspecified),-3,1,4,51*,/
S=c1nc(-c2ccccc2)n(-c2ccccc2)[nH]1,-1,5,-6,26,8
C=CCc1cccc(C=NNC(=O)C[n+]2ccccc2)c1O,/,/,/,/,2
O=[N+]([O-])c1ccc(N=NNc2ccccc2)cc1,-4,78*,11,10,10
COc1ccc2c(c1)CCC1(C)CC(=O)C(Br)=C21 (stereo unspecified),/,+,42*,/,/
O=c1[nH]c2cc3c(cc2cc1C(c1nnnn1C1CCCCC1)N1CCSCC1)OCCO3 (stereo unspecified),-5,28*,20,4,-3
COc1ccc(-c2cc3c(c4c2ccn4C)C2CCC3O2)cc1OC (stereo unspecified),/,0,/,/,/
Cc1ccc(N=Cc2ccc(N(C)C)cc2)cc1C,2,-1,23,18,9
CC(C)c1ccc2[nH]c3c(c2c1)CCC/C3=N\NC(=O)c1ccncc1,98,5,16,4,/
N#Cc1c(-c2ccc([N+](=O)[O-])cc2)nc2n(c1=O)CCS2,4,1,14,6,2
COc1ccc(-c2ccc3oc(-c4ccc(OC)cc4)c(C#CCCO)c3c2)cc1,-6,9,29,/,10
COCCNC(=O)CCc1c(C)nc2nc(-c3cc(OC)cc(OC)c3)nn2c1C,0,-3,0,-11,3
Cc1ccccc1C(=O)N=c1c(C#N)cc2c(=O)n3cccc(C)c3nc2n1Cc1ccco1,3,/,/,4,-4
CCOc1ccc(/C=C/C(=O)Oc2ccccc2)cc1,89,0,13,52*,6
CC(=O)OC1CC[C@@]2(C)C(=CCC3C2CC[C@]2(C)C(=O)CCC32)C1 (stereo partly specified),/,/,/,/,-3
